PubChem BioAssay (NCATS)
Results filed as inconclusive are left out. Entries that show only a call come without a potency. The source made the active and inactive calls. The call rests on the fitted dose curve; in most records, active means well fitted inhibition curve with a large enough effect; inconclusive means small, poorly fitted or top-dose-only effect; inactive means no such curve, though single readings can be large or run the other way. Residues, ends and D or L forms follow the SMILES beside them. *: point of attachment. Cbz = O=C(OCc1ccccc1)*

Test: HTS Assay for Allosteric Antagonists of the Human D2 Dopamine Receptor: Hit Validation in HTRF (AID 624455);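 further: stable D1 dopamine receptor cell line scored for blocking the D1 response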
Conditions: Cells stably expressing D1 dopamine receptor, inhibition mode; series mostly up to 46.1 µM
Excerpt: Dopamine receptors (DARs) are involved in the etiology and/or therapy of a number of neuropsychiatric and endocrine disorders. For instance, all receptor-based antiparkinsonian drugs work via stimulating the D2 DAR subtype whereas all FDA-approved antipsychotic agents are antagonists of this receptor. […] There are three different types of allosteric modulators that we are seeking, two of which will stimulate or augment receptor signaling, allosteric agonists and potentiators, while the third, allosteric antagonists, will attenuate receptor signaling. The present primary screening assay measures compound antagonism after an EC80 addition of dopamine by tracking calcium flux in a […], inducible Hek293 Trex D2 cell line. This assay measures activity of the hits in the D1 HTRF assay.
NIH Chemical Genomics Center [NCGC]
NIH Molecular Libraries Probe Centers Network [MLPCN]
Assay Submitter (PI): David Sibley
Cells stably expressing the D1 dopamine receptor will be run in an HTRF assay and compounds will be examined for the ability to inhibit the D1 mediated response.
Potency means the concentration at half of the fitted maximal effect.

Structure (SMILES) | Potency
C=C1C(=O)O[C@@H]2[C@H]3O[C@]3(C)CCC=C(C)CC[C@@H]12 | inactive
C=C1C[C@@]23CC[C@H]4[C@@](C)(CCC[C@@]4(C)C(=O)OC4OC(CO)C(O)C(O)C4O)[C@@H]2CC[C@]1(OC1OC(CO)C(O)C(O)C1OC1OC(CO)C(O)C(O)C1O)C3 (stereo not given in full) | inactive
c1ccc(C(NCc2cccnc2)(c2ccccc2)c2ccccc2)cc1 | inactive
C[C@H](O)C(=O)C1=Nc2c(nc(N)[nH]c2=O)NC1 | inactive
CCCC(=O)NCCc1c2n(c3ccc(OC)cc13)CCCc1ccccc1-2 | inactive
CC(C)(C)NCC(O)COc1cccc2[nH]c(=O)[nH]c12 (stereo not given) | inactive
CN1CCN(c2nc3cc(C(F)(F)F)ccc3n3cccc23)CC1 | inactive
CC(N)=NCCCC[C@@H](N)C(=O)O | inactive
Fc1ccc(CN(C2=NCCN2)c2c(Cl)cccc2Cl)cc1 | inactive
NC(N)=N[C@@H](CCC(=O)O)C(=O)O | inactive
CCCCCC(O)CCCC(=O)O (stereo not given) | inactive
CC(C)[C@H](NC(=O)OCc1ccccc1)C(=O)N[C@H](C=O)Cc1ccccc1 (Cbz-Val-Phe-aldehyde) | inactive
OC[C@H]1NC[C@@H](O)[C@@H]1O | inactive
NCC(O)C1CCCCCCC1 (stereo not given) | inactive
[N-]=[N+]=Nc1ccc(C(=O)CSC[C@H](NC(=O)CC[C@H](N)C(=O)O)C(=O)NCC(=O)O)cc1 | inactive
Cc1nc(N=Nc2ccc(S(=O)(=O)O)cc2S(=O)(=O)O)c(COP(=O)(O)O)c(C=O)c1O | inactive
CCCCCCCCCCCCCCC[C@H](O)[C@H](N)CO | inactive
CC(C)C[C@H](NC(=O)C1OC1C(=O)O)C(=O)NCCCCN=C(N)N (stereo not given in full) | inactive
NC1C=CC=C(C(=O)O)C1 (stereo not given) | inactive
O=C(O)C1CN(CCCP(=O)(O)O)CCN1 (stereo not given) | inactive

Structure (SMILES) | Potency
O=C(O)c1ccccc1Nc1cccc(OCc2ccc3ccccc3n2)c1 | inactive
CN1Cc2sccc2C(c2ccc(O)c(O)c2)C1 (stereo not given) | 16.4 nM (active)
O=[N+]([O-])c1cccc2cn[nH]c12 | inactive
N[C@H](C(=O)O)[C@H]1C[C@@H]1C(=O)O | inactive
O=C1Nc2ccc(I)cc2/C1=C/c1cc(Br)c(O)c(Br)c1 | inactive
Cn1cc(C(F)(F)F)nc1-c1ccc(OCC(O)CNCCOc2ccc(O)c(C(N)=O)c2)cc1 (stereo not given) | inactive
Cc1cc2c(cc1Cl)N(C(=O)Nc1ccnc3ccccc13)CC2 | inactive
NC(N)=[N+]1CCc2ccccc2C1 | inactive
Brc1c(Br)c(Br)c2[nH]cnc2c1Br | inactive
COC(=O)C1=C(C)NC(C)=C([N+](=O)[O-])C1c1ccccc1C(F)(F)F (stereo not given) | inactive
CC[n+]1c(/C=C/C=C2/N(C)c3ccccc3C2(C)C)sc2ccccc21 | inactive
COc1ccccc1N1CCN(CCCCNC(=O)c2ccc3ccccc3c2)CC1 | inactive
O=C(O)C1=CCNCC1 | inactive
Cn1c(=O)c2c(nc(/C=C/c3cccc(Cl)c3)n2C)n(C)c1=O | inactive
O=C(O)c1cc(=O)cc(C(=O)O)[nH]1 | inactive
COc1ccccc1N1CCN(CCCCN2C(=O)c3ccccc3C2=O)CC1 | inactive
N[C@H](C(=O)O)c1cc(O)cc(O)c1 | inactive
CN1CCCC1CCOC(C)(c1ccccc1)c1ccc(Cl)cc1 (stereo not given) | inactive
Cc1ccc2c(c1)C(N1CCN(C)CC1)=Nc1cccnc1N2 | inactive
O=C(O)/C=C/c1cnc[nH]1 | inactive
